The panel holds about 83,000 compounds, 20% with a hit somewhere; the sample as a whole holds those more often.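 Results are percent growth after 48 hours of single-concentration exposure. 100 means growth as in untreated cells, lower positive values show inhibition; negative values down to -100 show cell death.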 A number with no mark means an inactive call. Active and inactive are the calls of the source. Rule for the calls: active = growth percent below 10; inactive = the rest.
Experiments:
Assay in all cases: NCI-60 one-dose screen, 48 h (100 = growth as untreated, 0 = no growth, -100 = all killed)
Conditions in all cases: 10 µM unless noted
MOLT-4 leukemia = tested on: MOLT-4 leukemia
RPMI-8226 leukemia = tested on: RPMI-8226 leukemia
OVCAR-8 ovarian = tested on: OVCAR-8 ovarian
OVCAR-5 ovarian = tested on: OVCAR-5 ovarian
OVCAR-4 ovarian = tested on: OVCAR-4 ovarian
SK-OV-3 ovarian = tested on: SK-OV-3 ovarian
IGROV1 ovarian = tested on: IGROV1 ovarian
OVCAR-3 ovarian = tested on: OVCAR-3 ovarian
HS 578T breast = tested on: HS 578T breast
NCI/ADR-RES ovarian = tested on: NCI/ADR-RES ovarian
T-47D breast = tested on: T-47D breast
BT-549 breast = tested on: BT-549 breast
MDA-MB-435 melanoma = tested on: MDA-MB-435 melanoma
SW-620 colon = tested on: SW-620 colon
MCF7 breast = tested on: MCF7 breast
HCT-116 colon = tested on: HCT-116 colon
HCC-2998 colon = tested on: HCC-2998 colon
KM12 colon = tested on: KM12 colon

Compound | growth (MOLT-4 leukemia) | growth (RPMI-8226 leukemia) | growth (OVCAR-8 ovarian) | growth (OVCAR-5 ovarian) | growth (OVCAR-4 ovarian) | growth (SK-OV-3 ovarian) | growth (IGROV1 ovarian) | growth (OVCAR-3 ovarian) | growth (HS 578T breast) | growth (NCI/ADR-RES ovarian) | growth (T-47D breast) | growth (BT-549 breast) | growth (MDA-MB-435 melanoma) | growth (SW-620 colon) | growth (MCF7 breast) | growth (HCT-116 colon) | growth (HCC-2998 colon) | growth (KM12 colon)
COC(=O)[C@]12CCC(C)(C)C[C@H]1[C@H]1C(=O)C[C@@H]3[C@@]4(C)C[C@@]5(CC(C)(C)[C@@H]4CC[C@@]3(C)[C@]1(C)CC2)OO[C@@](C)(C(F)(F)F)O5 | 93.6% | 90.3% | 97.6% | 94.1% | 81.1% | 103% | 97.8% | 106% | 99.7% | 98.6% | 81.4% | 111% | 98.7% | 103% | 82.2% | 88.7% | 106% | 99.9%
COc1ccc(/C=C\c2cc(OC)c(OC)c(OC)c2)cc1NC(=O)/C=C/c1cc(OC)c(OC)c(OC)c1 | 47.7% | 63.8% | 68.8% | 77.6% | 66.1% | 3.82% (active) | 62.4% | 47.7% | 51.8% | 8.42% (active) | 30% | 44% | -53.2% (active) | 47.6% | 25.2% | 44.6% | 91.2% | 28.6%
COc1cccc2c1c(C(=O)C(=O)Nc1cc(C)no1)cn2Cc1ccc(F)cc1 | 32.5% | 20.7% | 81.7% | 76.1% | 90.9% | 102% | 37% | 3.35% (active) | 53.3% | -0.189% (active) | 68% | 25.5% | -34.4% (active) | 15.5% | 26.9% | 34.4% | 58.4% | 16.4%
O=C(c1cccc(O)c1O)c1cn(Cc2ccc(F)cc2)c2cccc(O)c12 | 4.3% (active) | 9.16% (active) | 30.5% | 33.8% | 39% | 40.7% | -42.8% (active) | 22.3% | 45.5% | 19.3% | 34.5% | 41.4% | 14.2% | 37.1% | 26.9% | 30.7% | 35.6% | 44.1%
O=C(Nc1ccc(Br)cc1)c1cc(Br)cc(Br)c1O | 62.2% | -10.1% (active) | 11.1% | 9.56% (active) | 19.7% | -11.7% (active) | 19.4% | 32.9% | 43.4% | -6.08% (active) | -2.63% (active) | -28% (active) | 1.23% (active) | -15.7% (active) | 8.07% (active) | -13.9% (active) | 52.1% | -44.2% (active)
COc1ccc(/C=C/c2cc(OC)c(OC)c(OC)c2)cc1NC(=O)/C=C/c1ccc(F)cc1 | 13.5% | 51.8% | 36.7% | 57.5% | 61.4% | -29% (active) | 46.9% | -10.9% (active) | 5.66% (active) | -3.74% (active) | 32.1% | 35.1% | -41.4% (active) | 30.5% | 20.6% | 23% |  | 25%
CC1=C(CNO)C2=C(C)C3(CC3)[C@@](C)(O)C(=O)C2=C1 | 51% | 99.4% | 34.5% | 1.01% (active) | -8.4% (active) | 4% (active) | -8.2% (active) | -16.5% (active) | 40.2% |  | -3.61% (active) | -13% (active) | 92.1% | 65.7% | 10.6% | 2.04% (active) | -33.4% (active) | 70%
C=C1C(=O)O[C@H]2[C@H]1CC/C(COC(=O)C(=O)c1cn(Cc3ccccc3)c3ccccc13)=C\CC[C@@]1(C)O[C@@H]21 | -17.3% (active) | -36.2% (active) | -2.2% (active) | -32.6% (active) | 7.79% (active) | 86.9% | -85.5% (active) | -82.7% (active) | 5.95% (active) |  | -7.91% (active) | -77.4% (active) | -76.6% (active) | -84.8% (active) | -68.7% (active) | -81.5% (active) | -85.4% (active) | -89.7% (active)
O=C(O)c1ccc([S-])cc1.[Au+].c1ccc(CN2[CH-]N(Cc3ccccc3)C(c3ccccc3)=C2c2ccccc2)cc1 | -1.59% (active) | -11% (active) | 1.87% (active) | -14.2% (active) | 38.1% | -5% (active) | -58.6% (active) | -95.2% (active) | 23.2% |  | -66.5% (active) | -21.2% (active) | -9.04% (active) | -50.2% (active) | -86.1% (active) | -84.7% (active) | -72.7% (active) | -26.1% (active)
